Screening results as filed in PubChem.
An excerpt weighted towards active compounds, which were near 2.8% of everything screened.
CBFb-RUNX1 inh: qHTS Assay for Compounds Blocking the Interaction Between CBF-beta and RUNX1 for the Treatment of Acute Myeloid Leukemia; 230,000 tested, under 10 active; Runt-related transcription factor 1 (Homo sapiens) + Core-binding factor subunit beta …; Potency, µM (highest dose often 59.8 µM), for inactives: at the top dose activity, negative = inhibition, hits mostly inhibitors; AlphaScreen CBFb-His/RUNX1-biotin binding, biochemical; AID 1477, 2009; note: % of control where 0% means no effect
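Room-temperature protein-protein interaction test with 30 nM each of His-tagged CBF-beta and biotinylated RUNX1, 15 min with compound, then 90 min with nickel plus streptavidin beads. Signal read in AlphaScreen mode.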
D3 ag: qHTS of D3 Dopamine Receptor Agonist: qHTS. D3R DiscoveRx beta-arrestin cells, luminescence, 90 min. max activation, %. hit rate 0.58% among 410,000. AID 652048, 2013; in the data active = max activation above about 30%; note: 0% is about no effect
Target sequence (P35462 whole entry, looked up): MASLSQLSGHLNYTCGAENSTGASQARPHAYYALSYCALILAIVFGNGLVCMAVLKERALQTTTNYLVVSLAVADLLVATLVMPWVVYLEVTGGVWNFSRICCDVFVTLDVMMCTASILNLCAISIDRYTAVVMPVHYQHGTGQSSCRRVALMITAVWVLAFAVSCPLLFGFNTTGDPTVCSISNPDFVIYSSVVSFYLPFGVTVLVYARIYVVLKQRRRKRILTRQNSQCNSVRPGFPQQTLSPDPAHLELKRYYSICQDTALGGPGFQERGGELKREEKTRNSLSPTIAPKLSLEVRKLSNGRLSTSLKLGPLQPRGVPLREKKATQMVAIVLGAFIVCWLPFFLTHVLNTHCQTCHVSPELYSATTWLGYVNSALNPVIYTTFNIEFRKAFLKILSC
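Cells at 1500/well, incubated overnight, then treated with pinned compounds (dopamine as control) for 90 min at 37 degrees C. DiscoveRx reagent added for 30 - 60 minutes at room temperature; luminescence read.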
MBNL1 CUG block: qHTS Assay for Inhibitors of MBNL1-poly(CUG) RNA binding; TR-FRET MBNL1-His/biotin-(CUG)12 binding, 665/545 ratio; AID 2675, 2010; Muscleblind-like protein 1 (Homo sapiens), Q9NR56; Potency, µM (doses to about 57.5 µM), for inactives: top-dose activity change, negative = inhibition, usual class: inhibitors; hit rate 0.036% among 280,000; active = well fitted inhibition curve with a large enough effect in the signal ratio, with a control signal flat, not every such curve was filed as active; inconclusive = small, poorly fitted or top-dose-only effect, or effect the other way, or a change in a side signal; inactive = no such curve, though single readings can be large or run the other way; the % refers to the signal ratio; note: potency is the fitted concentration of half-maximal effect; % is set by controls: 0 for no effect and ±100 for the full control effect
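Inhibition of protein-RNA binding appears as loss of TR-FRET between terbium anti-His antibody on MBNL1-His and streptavidin-XL665 on biotin-(CUG)12. Activity is normalized to buffer-only and uninhibited-complex controls.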
Integrin act MD: qHTS for Activators of Integrin-Mediated Alleviation for Muscular Dystrophy | alpha7betagal myoblasts, beta-gal FDG fluorescence, 48 h | Potency, µM (titrated, usually from 38.3 µM), for inactives: at the highest dose activation, most hits filed as activators | AID 624291, 2012 | hit rate 0.064% among 350,000;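 note: potency is the fitted concentration of half-maximal effect; 100% = response of the positive control SU9516; nearly all actives have a fitted effect of over 60% in size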
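Alpha7betagal+/- myoblasts (passage 13) were plated 16-24 hr, then exposed to compounds (1:260 dilution of DMSO stock) for 48 hours at 37C. After MPER lysis, β-galactosidase reporter activity was read as FDG fluorescence (ex 480/em 540) after 30 minutes.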
DRD3 antagonist: qHTS of D3 Dopamine Receptor Antagonist: qHTS | D(3) dopamine receptor (Homo sapiens), P35462 | D3R cells, DiscoveRx beta-arrestin luminescence, antagonist mode; stronger effect = lower value | max response, negative = inhibition, % | hit rate 2.5% among 360,000 | AID 652054, 2013; in the data active = max response below about -50%; inconclusive = no clear call, values can overlap the other calls; note: % is set by controls: 0 for no effect and ±100 for the full control effect
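Cells expressing the human receptor were seeded at 1500 cells/well, incubated overnight at 37 degrees C in 5% CO2, then exposed to library compounds with dopamine controls for 90 minutes at 37 degrees C before luminescent detection.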
PTHR1 ag: qHTS for PTHR1 Agonists: Primary Screen; Parathyroid hormone/parathyroid hormone-related peptide receptor (Homo sapiens), Q03431; HEK293 GP2 PTHR1 cells, GloSensor cAMP luminescence, 1 h; Potency, µM (top dose mostly 115 µM), inactives show at the top dose activation, actives largely listed as activators; hit rate 0.075% among 410,000; AID 743266, 2014; note: potency is the fitted concentration of half-maximal effect; nearly all actives have a fitted effect of over 55% in size
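HEK-293-derived GP2 cells expressing PTHR1 and a GloSensor cAMP reporter, 3,000/well, plated overnight, given luciferin plus IBMX (each 0.5 mM as added) for 1 h at 37 °C, then compound for 1 h at 37 °C. Luminescence was read after 15 min at room temperature.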
* marks the source's active call; other numbers are inactive results; i = inactive; ? = inconclusive; nt = no result shown; ! = a repeat was not active; [ ] = dose if it differs, or a comment. Unless noted, calls come from the whole dose curve; as a rule, active = well fitted curve in the direction sought with a large enough effect; inconclusive = small, poorly fitted or top-dose-only effect, or another doubt; inactive = no such curve, though single readings can be large; an effect the other way counts as inactive or inconclusive.

SMILES	CBFb-RUNX1 inh	D3 ag	MBNL1 CUG block	Integrin act MD	DRD3 antagonist	PTHR1 ag
CC(C)=CCC[C@H](C)CC1Cc2[nH]c(=S)[nH]c(=O)c2C(c2ccc(F)cc2)O1 (stereo partly drawn)	nt	7	nt	nt	11	-23%
CC(C)CN=Cc1c(O)c([N+](=O)[O-])cc2oc3c(c12)CCCC3	6%	-28	?	18%	-106*	i
CC(C)C(OC(=O)c1nsc(Cl)c1Cl)C(=O)NCC1CCCO1 (stereo not drawn)	nt	-3	0%	10%	16	50µM*
Cc1cc(Cl)cc(C)c1OCCOCCNCc1ccccc1	nt	-9	-11%	-81%	-80*	-21%
CC(=O)c1cccc(NC(=O)N2C3CCC2CC(O)(c2cccnc2)C3)c1 (stereo not drawn)	8%	1	-3%	17%	-15	-42%
O=c1[nH]c(=S)[nH]c2c1C(c1ccc(Cl)c(Cl)c1)OC(CCc1ccccc1)C2 (stereo not drawn)	nt	3	nt	nt	0	-35%
O=C(N/N=C/c1ccccn1)c1cccc([N+](=O)[O-])c1	-18%	-9	?	-57%	-20	-5%
CCSc1nc(N2CCOCC2)c2c(c1C#N)CC(C)(C)N(C)C2	-2%	-6	16%	0%	-11	-20%
COc1cccc(OCCN2CCN(c3ncnc4c3cnn4-c3ccccc3)CC2)c1	3%	48*	-13%	-16%	10	12%[57.5 µM]
ClC(CCN1CCN(Cc2ccccc2)CC1)c1ccccc1 (stereo not drawn)	nt	-49	nt	-23%	-64*	-9%
CN(C)CCOCCOc1ccccc1-c1ccccc1	0%	-25	14%	-31%	-69*	i
CCc1nnc(N/N=C/c2ccccc2Cl)n1N	2%	-14	?	-2%	-63*	i
CC(C)(c1cc(Br)c(O)c(Br)c1)c1cc(Br)c(O)c(Br)c1	-10%[21.7 µM]	30*	nt	nt	0	-8%
COC(=O)c1ccc(CN2CCC(CO)(Cc3cccc(OC)c3)CC2)cc1	2%	-9	-10%	3%	-80*	-32%
CCCOCc1ccc(O)c2ncccc12	?	-12	2%	-55%	-71*	i
Cc1ccc(S(=O)(=O)N2CC3(O)CN(C(=O)OC(C)C)N(C(=O)OC(C)C)CC3(OC(=O)NCc3ccco3)C2)cc1 (stereo not drawn)	nt	2	nt	-17%	22	-39%
Cc1n[nH]c(=S)n1/N=C/c1ccccc1OCc1ccc(Cl)cc1	-4%	-4	11%	-32%	-51*	-12%[57.5 µM]
CC1CCN(CC(O)CN2c3ccccc3Sc3ccccc32)CC1 (stereo not drawn)	nt	1	-9%	3%	-103*	22%
O=[N+]([O-])c1ccc(O)c(/C=N/Nc2ccccn2)c1	nt	-12	2%	-6%	-70*	i
O=C(O)COCC(=O)NC1CCN(Cc2ccccc2)CC1	-1%	6	-10%	-14%	7	i
Clc1cccc(N2CCN(Cc3nnc(-c4ccccc4)o3)CC2)c1	-1%	24	0%	-2%	?	-18%
COc1cc(NC(=O)N2CCC(CN3CCCC3)CC2)cc(OC)c1OC	nt	-1	nt	nt	nt	i
O=C(Cn1cnc2ccccc21)N1CCN(S(=O)(=O)c2ccccc2)CC1	10%	15	-5%	-83%	0	-1%
Cc1ccc2[nH]c3c(=O)n(CC(=O)Nc4ccccc4N4CCN(C)CC4)ncc3c2c1	nt	-18	-9%	-58%	-55*	-8%
CC1(C)NC(=O)N(c2ccc([N+](=O)[O-])c(C(F)(F)F)c2)C1=O	-9%	36*!	?	nt	16	-53%
SMILES	CBFb-RUNX1 inh	D3 ag	MBNL1 CUG block	Integrin act MD	DRD3 antagonist	PTHR1 ag
O=C(Nc1ccc(Cl)cc1)C1C2C=CC3(O2)C1C(=O)N(CCCN1CCCCC1)C3C(=O)NC1CCCCC1 (stereo not drawn)	nt	-6	2%	2%	10	i
COc1ccc(N(C(=O)CNC(=O)c2ccco2)C(C(=O)NC2CCCC2)c2ccc(C)o2)cc1 (stereo not drawn)	nt	5	-5%	8%	9	i
NCCS	-9%	65*!	8%	nt	-85*	-4%
CC1NC(=O)NC1CCCCCC(=O)Nc1ccc(F)c(Cl)c1 (stereo not drawn)	nt	-8	nt	-1%	-9	i
O=C(CN1CCN(S(=O)(=O)c2ccc(Br)cc2)CC1)Nc1ccc(F)cc1F	3%	-1	0%	-2%	-51*	i
COc1ccc(C(NC(=O)C2CCN(CCOc3ccc(Cl)cc3Cl)CC2)c2cccs2)cc1 (stereo not drawn)	nt	61*	nt	nt	255	-39%
CC1(C)CC(=O)C=C(c2ccc(-c3ccccc3)cc2)C1=O	nt	-6	nt	9%	-28	-53%
CCc1ccc(CNCc2ccc(OCC(O)CN(C)Cc3ccccc3)cc2)nc1 (stereo not drawn)	-4%	-13	11%	-50%	-54*	i
COC(=O)c1ccccc1NC(=O)CN1CCC(C(=O)c2ccc3c(c2)OCCO3)CC1	-1%	40*	2%	-39%	43	-35%
COc1cc(C=Nc2cccc(C)c2)c(O)c([N+](=O)[O-])c1	-11%	-30	?	?	-92*	i
O=S(=O)(N/N=C1/CC(c2ccccc2)Oc2ccccc21)c1ccc(Br)cc1 (stereo not drawn)	-2%	0	-6%	32%[7.66 µM]	22	i
O=C(O)CC(Sc1n[nH]c(=S)s1)C(=O)O (stereo not drawn)	24%	-10	?	0%	-22	i
O=C(O)c1cccc2c1C(=O)c1ccccc1-2	7%	2	?	2%	-1	i
